Screening results from PubChem.
Only some compounds are listed: those with a hit (about 4.5% of all), similar ones and a draw of the others.
Gli-Sufu block – antagonists of Gli-Sufu signaling | inhibition, % at 5 µM | 340,000 tested, 0.74% active | Sufu-KO-LIGHT fibroblasts, Gli luciferase reporter luminescence | AID 588413;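 active = inhibition above about 55%, limit read from the data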
697 NFkB inh – lowers PMA/ionomycin-induced NF-kB signal in 697 B cells. inhibition, % at 4 µM. 697 B-cell NF-kB luciferase reporter, 16 h. 330,000 tested, 0.33% active; in the data active = inhibition above about 35%
CSC inhib – cancer stem cell inhibition | inhibition, % at 7.5 µM | 300,000 tested, 1.1% active | AID 2717 | cancer stem cell-like cells viability, luminescence; in the data active = inhibition above about 75%; inconclusive = no clear call, values can overlap the other calls; tested in HMLE shEcad cells
Mdm2-MdmX inh – human Mdm2/MdmX binding inhibition | SaOS-2 split-luciferase Mdm2/MdmX complementation, luminescence | AID 485346 | inhibition, % at 8 µM | 330,000 tested, 3% active;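 active = inhibition of at least 50% at 8 µM in the primary screen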
Target sequence (O15151 whole entry, looked up): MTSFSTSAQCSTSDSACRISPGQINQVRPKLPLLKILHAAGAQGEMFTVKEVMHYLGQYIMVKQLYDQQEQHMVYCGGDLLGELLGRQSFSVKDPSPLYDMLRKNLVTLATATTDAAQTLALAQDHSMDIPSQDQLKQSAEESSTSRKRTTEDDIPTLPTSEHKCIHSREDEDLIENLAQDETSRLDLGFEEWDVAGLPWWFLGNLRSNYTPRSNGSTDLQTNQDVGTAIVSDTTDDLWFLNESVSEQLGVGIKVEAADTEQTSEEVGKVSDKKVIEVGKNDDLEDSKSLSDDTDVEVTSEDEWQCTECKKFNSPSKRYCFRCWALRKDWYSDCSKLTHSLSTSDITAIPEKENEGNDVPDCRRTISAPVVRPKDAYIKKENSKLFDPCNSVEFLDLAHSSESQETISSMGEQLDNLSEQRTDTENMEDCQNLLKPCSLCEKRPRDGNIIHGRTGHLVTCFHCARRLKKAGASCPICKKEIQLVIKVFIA
Target sequence (Q00987 whole entry, looked up): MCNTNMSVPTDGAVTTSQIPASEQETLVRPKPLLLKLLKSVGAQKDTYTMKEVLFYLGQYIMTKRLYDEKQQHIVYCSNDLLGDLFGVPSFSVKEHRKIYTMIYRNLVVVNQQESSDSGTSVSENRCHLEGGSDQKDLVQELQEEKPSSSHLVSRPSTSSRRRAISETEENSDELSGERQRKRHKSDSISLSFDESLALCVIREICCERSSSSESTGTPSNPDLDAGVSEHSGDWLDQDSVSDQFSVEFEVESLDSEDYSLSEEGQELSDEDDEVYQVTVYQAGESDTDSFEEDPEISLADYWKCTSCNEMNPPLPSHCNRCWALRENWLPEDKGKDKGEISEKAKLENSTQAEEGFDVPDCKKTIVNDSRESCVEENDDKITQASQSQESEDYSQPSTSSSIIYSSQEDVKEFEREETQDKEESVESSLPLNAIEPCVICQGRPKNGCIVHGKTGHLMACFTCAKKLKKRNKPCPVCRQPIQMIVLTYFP
aSyn 5UTR inh – 5' untranslated region of α-synuclein, MLPCN primary screen; alpha-synuclein 5'UTR reporter, inhibitor activity; inhibition, % (tested at 7.5 µM); 300,000 tested, 0.82% active; AID 1813; in the data active = inhibition above about 60%; inconclusive = no clear call, values can overlap the other calls;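 also: H4 neuroglioblastoma cells stably carrying SNCA 5'UTR luciferase fusion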
Jurkat NFkB inh – inhibitors of the PMA/ionomycin-induced NF-kB reporter in Jurkat cells | PMA/ionomycin-induced NF-kB luciferase reporter, luminescence | inhibition, % at 4 µM | 330,000 tested, 0.53% active | AID 435003; in the data active = inhibition above about 50%
Mdm2 MdmX conf – human Mdm2/MdmX binding inhibition, confirmed; luminescent assay; inhibition, % at 8 µM; 10,000 tested, 55% active; shares compounds with Mdm2-MdmX inh; in the data active = inhibition above about 40%
FLuc counter – counter-screen for Mdm2/MdmX inhibitors: full-length luciferase; AID 504607; inhibition, % at 8 µM; SaOS-2 full-length luciferase counterscreen, luminescence; 6,200 tested, 77% active; shares compounds with Mdm2-MdmX inh;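 active = mean inhibition at 8 µM reaching about 37%, which flags the compound as non-specific, limit read from the data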;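 also: p53-null SaOS-2 cells with luciferase driven by a doxycycline-inducible promoter; compound on cells about two nights before reading with doxycycline added after day one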
Hits are given with their value; n = inactive; u = inconclusive; x = no result given.

SMILES | Gli-Sufu block | 697 NFkB inh | CSC inhib | Mdm2-MdmX inh | aSyn 5UTR inh | Jurkat NFkB inh | Mdm2 MdmX conf | FLuc counter
Cc1ccc(-c2nn3c(C)nnc3s2)cc1NC(=O)c1ccc(-c2cccc(Cl)c2)o1 | n | n | x | n | n | n | x | x
Cn1c(SCC(=O)NCc2ccc(F)cc2)nc2c([nH]c3ccccc32)c1=O | x | n | n | 75 | n | n | n | x
Cc1ccccc1C(=O)OCC(=O)NCC1COc2ccccc2O1 (centres undefined) | n | n | x | n | x | n | x | x
COc1ccc(C(=O)NCCc2nnc(SCC(=O)Nc3ccccc3F)n2C)cc1 | x | n | n | n | n | n | x | x
CC(c1ccccc1)N1C(=O)c2ccc(C(=O)NCc3cccnc3)cc2C1=O (centres undefined) | n | n | n | n | n | n | x | x
COc1ccccc1CNC(=O)CCC1N=C2c3ccccc3N=C(SCC(=O)NCC3CCCO3)N2C1=O (centres undefined) | n | n | n | n | n | n | x | x
C#CCOCCOCCOCCNc1nc(N2CCN(C(=O)CCCCCCCCCCNC(=O)[C@H]([C@@H](C)CC)n3cc(CCCCCN)nn3)CC2)nc(N2CCN(C(=O)CCCCCCCCCCNC(=O)[C@H](CO)n3cc(CCCCCN)nn3)CC2)n1 | n | n | n | 90 | x | n | n | x
C[C@@]12CCC=C[C@H]1[C@H](c1ccc3ccccc3c1/C=C/c1ccccc1)N(Cc1ccccc1)C2=O | n | n | n | 65 | n | n | n | x
Cc1nc2ccc(C(=O)N/N=C/c3cc([N+](=O)[O-])ccc3O)cc2[nH]1 | n | n | x | n | n | n | x | x
O=C(Cc1ccccc1)N/N=C/c1cc(Br)cc(Cl)c1O | n | n | n | 58.6 | n | n | 68.4 | n
CCC[C@@H]1C[C@@]1(CCC)[C@@H](NP(=O)(c1ccccc1)c1ccccc1)c1ccc(C(=O)OC)cc1 | n | n | n | 75.1 | n | n | n | 73.0
CCc1nnc(NC(=O)c2nc(S(=O)(=O)Cc3ccccc3)ncc2Cl)s1 | n | n | 100.6 | 100.4 | n | n | 48.9 | n
CC1=NN(c2ccccc2)C(=O)/C1=C/C=C/c1ccc(N(C)C)cc1 | n | x | x | x | n | x | x | x
CCC12C(=O)C(CC)(C(c3ccccc3)=C1c1ccccc1)[C@@H]1C(=O)N(c3ccc(C)cc3)C(=O)C12 (some centres undefined) | n | n | n | n | n | n | x | x
CC1(C)Oc2ccc3ccc(=O)oc3c2/C(=C/Nc2ccc(O)cc2)C1=O | n | n | n | 55.4 | n | n | n | x
CN(C)c1ccc(N=Nc2nc3ccccc3n2C)cc1 | n | n | n | 60 | n | n | 49 | 46
CCCn1c(=O)c2c(nc3n2CCCN3CCc2ccccc2)n(C)c1=O | n | n | n | n | n | n | x | x
O=C(CCCSc1nc(-c2ccco2)cc(C(F)(F)F)n1)Nc1ccc2c(c1)OCO2 | n | n | n | n | n | n | x | x
CCN(CC)c1nc2c(c(=O)[nH]c(=O)n2C)n1CCOc1ccccc1 | n | n | n | n | n | n | x | x
Cc1ccc([N+](=O)[O-])cc1NC(=O)Nc1cccc(F)c1 | n | n | x | 59 | n | n | n | x
O=C(/C=C/c1ccc(Cl)cc1Cl)c1nc2ccccc2[nH]1 | n | n | n | n | n | n | x | x
COc1cc(/C=C(/NC(=O)c2ccccc2)C(=O)N2CCOCC2)c([N+](=O)[O-])cc1OC | n | n | n | n | n | n | x | x
Cc1ccc(C)[n+](CC(=O)N2CCCCC2)c1 | n | n | x | n | x | n | x | x
NCCCC[C@H]1CNC(=O)C(=O)N1CCCCC1CCCCC1 | n | n | n | n | n | n | x | x
O=C(Cc1ccc(S(=O)(=O)N2CCOCC2)s1)Nc1cc(Cl)ccc1Cl | n | n | x | n | x | n | x | x
SMILES | Gli-Sufu block | 697 NFkB inh | CSC inhib | Mdm2-MdmX inh | aSyn 5UTR inh | Jurkat NFkB inh | Mdm2 MdmX conf | FLuc counter
CSc1ncccc1C(=O)Nc1cc(C)ccn1 | n | n | n | n | n | n | x | x
COC(=O)c1cccc(N/C=C(\[N+](=O)[O-])S(=O)(=O)c2ccccc2)c1 | n | n | n | n | n | n | x | x
COc1cnc(-c2ccccn2)nc1NC(C)C | n | n | n | 79 | 98 | n | 87 | 48
CCOc1ccc(CN(C)C(=O)CCl)cc1 | n | n | n | 56 | n | n | n | x
CCOC(=O)c1cnc(-n2nc(C)cc2C)nc1NC1CCCCC1 | 82 | n | n | 86 | n | n | 92 | n
CC[C@]12c3[nH]c4ccc(Cl)cc4c3CCN1C(=O)[C@@H](CC(=O)NCC13CC4CC(CC(C4)C1)C3)C[C@@H]2C(=O)N1CCN(C(=O)c2ccco2)CC1 | n | n | x | 87 | x | x | 41 | 38
COc1ccc(-c2c3c(nc4sc5c(=O)[nH]c(C)nc5c24)CCC3)cc1 | n | n | n | 67 | n | n | n | x
Cc1ccc(OCc2ccc(-c3ccccc3)cc2)c([N+](=O)[O-])n1 | n | n | n | n | n | n | x | x
Cc1cc(/C=C2\SC(=S)N(C)C2=O)c(C)n1-c1cccc(O)c1 | n | n | u | 78 | n | n | 79 | 98
CCC(=O)N/C(N)=N/c1nc2ccccc2o1 | n | n | n | n | n | n | x | x
COC(=O)c1ccc2c(=O)n(CCCCCC(=O)N3CCN(c4ccc(F)cc4)CC3)c(=O)[nH]c2c1 | n | n | n | 67.1 | n | n | n | x
Cc1ccc(Nc2nnc(SCC(=O)Nc3ncc(S(=O)(=O)c4ccc([N+](=O)[O-])cc4)s3)s2)cc1 | n | n | x | 62 | n | n | n | x
CN(C)C(=O)N1CCN(C(=O)c2ccccc2Sc2ccccc2C#N)CC1 | n | n | n | 52.8 | n | n | n | x
CCS(=O)(=O)N1Cc2ccccc2CC1C(=O)Nc1nc2ccccc2s1 (centres undefined) | n | n | n | 59.2 | n | n | 69.8 | 162.4
Cc1c(Cl)sn(-c2ccc(Cl)cc2)c1=O | n | n | x | 96 | x | n | 99 | 52
CCN1CCN(Cc2ccc(NC(=O)c3cc(NC(=O)C4=NN(c5ccccc5)C(=O)C4)cc(OC)c3)cc2C(F)(F)F)CC1 | n | n | n | n | n | n | x | x
CC(C)(C)OC(=O)N1CCC(c2c(C(=O)N3CCN(C(=O)c4ccco4)CC3)cnn2-c2ccc(F)cc2F)CC1 | n | n | n | n | n | n | x | x
O=C(COC(=O)C1c2ccccc2Oc2ccccc21)NC1CCS(=O)(=O)C1 (centres undefined) | n | n | n | n | n | n | x | x
O=C(COC(=O)c1cccc(Br)c1)NCCC1=CCCCC1 | n | n | n | n | n | n | x | x
Cc1cc(C)c2c(n1)nn1c(N3CCN(c4ccccc4C)CC3)cc(C)nc21 | n | n | n | 64.1 | x | n | n | x
CCN1CCN(Cc2ccc(NC(=O)c3cc(NC(=O)c4cc5cccc(OC)c5o4)cc(OC)c3)cc2C(F)(F)F)CC1 | n | n | x | 98.3 | n | n | n | x
C[C@]12c3[nH]c4cc(-c5ccco5)ccc4c3CCN1C(=O)[C@@H](CC(=O)NCc1cccc(C(F)(F)F)c1)C[C@@H]2C(=O)N1CCCCC1 | n | n | x | 85 | x | x | n | x
Cc1ccc(C2(CCNCc3ccc(N(C)C)cc3)CCOC(C(C)C)C2)cc1 (centres undefined) | n | n | n | 92.5 | n | n | n | x
